# Assay results published in PubChem BioAssay AID720541 (National Center for Advancing Translational Sciences (NCATS), 2013).
# About 420 (32%) of roughly 1,300 compounds were called active. Roughly 32% stayed inconclusive and do not appear here. Calls come from the whole dose curve; as a rule, active = well fitted inhibition curve with a large enough effect; inconclusive = small, poorly fitted or top-dose-only effect; inactive = no such curve, though single readings can be large or run the other way. The list shows a part of the results. Where a call stands in place of a potency, no number is given.
# Target: C-terminal-binding protein 1 (Homo sapiens) (UniProt Q13363)
# Experiment: qHTS for Inhibitors of the Phosphatase Activity of Eya2: Carboxyl-terminal binding protein (CtBP) Counterscreen for Cherry-picked Compounds; note: nearly all actives have a fitted effect of over 65% in size
# Details: purified protein-protein binding, AlphaScreen, 3 h; series mostly up to 46.1 µM
# Method in brief: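 AlphaScreen using 25 nM GST-E1A with 25 nM CtBP-6xHIS; compounds at 2.5 nM–46 uM final, 2 h at room temperature, then donor/acceptor beads (20 ug/mL) for 1 h in the dark. Signal normalized to E1A peptide inhibitor (maximum inhibition) and DMSO.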
# Potency is the fitted concentration of half-maximal effect.
row,Structure (SMILES),Potency
1,CC(=O)Nc1ccc(NC(=O)COc2ncnc3ccccc23)cc1,inactive
2,Cc1cccc(N2CCN(C(=O)C3COc4ccccc4O3)CC2)c1C (centres undefined),inactive
3,Cc1ccccc1NC(=O)C1CCN(C(=O)N2CCOc3ccccc32)CC1,inactive
4,COc1ccccc1NC(=O)CCCCCN1C(=O)c2cccc3cccc(c23)C1=O,inactive
5,COc1cc2[nH]cc(C(=O)NCc3ccccc3)c(=O)c2cc1OC,3.79 µM (active)
6,CC(=O)Nc1ccc(S(=O)(=O)NCc2ccc3[nH]c(C)cc3c2)cc1,inactive
7,COc1ccc(C(=O)Nc2cc(OC)c(NC(=O)Nc3ccccc3)cc2OC)cc1,inactive
8,Cc1ccc(-c2csc(N3CCN(CCCn4c(C(F)(F)F)nc5ccccc54)CC3)n2)cc1,inactive
9,CCn1c(C)cc(/C=C2/SC(=O)N(C(C)C(=O)OC)C2=O)c1C (centres undefined),inactive
10,CCCNC(=O)C1(C)CCN(Cc2cccc(OC(=O)c3ccccc3)c2)C1 (centres undefined),inactive
11,COc1ccccc1CNC(=O)c1ccc2c(=O)n(CCCN3CCCC3=O)c(=S)[nH]c2c1,inactive
12,Cc1cc(C)c(OCCCCN(C)Cc2ccccc2)c(C)c1,inactive
13,O=C1NC(=O)/C(=C\c2ccccc2OCc2cccc([N+](=O)[O-])c2)N1,inactive
14,CCOc1cccc(CN2CCC(CCC(=O)NC3CC3)CC2)c1O,inactive
15,Cc1cc(C)c(NC(=O)CSc2ccc(-c3ccccn3)nn2)c(C)c1,3.38 µM (active)
16,O=[N+]([O-])c1ccc(/C=C2\C=Cc3ccccc32)cc1,7.57 µM (active)
17,N#Cc1c2nc3ccccc3nc2n2cc(NC(=O)c3ccc(F)cc3)ccc12,3.79 µM (active)
18,CCN(CC)c1ccc(N=Cc2cc(Br)ccc2O)cc1,inactive
19,O=C(O)c1ccccc1NC(c1ccccc1)c1ccc2cccnc2c1O (centres undefined),1.9 µM (active)
20,CC(C)(C)C(=O)[C@H]1[C@H](c2ccccc2)[C@@]2(N=C(c3ccccc3)OC2=O)C2c3ccccc3C=NN21 (some centres undefined),inactive
21,O=C1C(Nc2cccc(O)c2)=C(N2CCCCC2)C(=O)c2ccccc21,19 µM (active)
22,OCCN(Cc1cccnc1)Cc1ccccn1,5.36 µM (active)
23,CSCc1cc(N(C)c2ccccc2)nc(-c2ccccn2)n1,13.5 µM (active)
24,Cc1nc(S/C(=C\c2ccc(-c3ccc(C(=O)O)c(Cl)c3)o2)C(=O)O)n[nH]1,13.5 µM (active)
25,Cc1cccc2cn[nH]c12,inactive

row,Structure (SMILES),Potency
1,CCOc1cc(/C=C2\C(=N)N3N=C(CC)SC3=NC2=O)ccc1OCCOc1ccc(NC(C)=O)cc1,3.79 µM (active)
2,CC(C)c1ccc2oc(-c3ccc(NC(=O)c4ncn[nH]4)cc3)nc2c1,12 µM (active)
3,Cn1ccc2c(N3CCCC3)cc3c(c21)C1CCC3C1 (centres undefined),15.1 µM (active)
4,CC(=O)Nc1ccc(OC(=O)c2cc3cc(Br)ccc3oc2=O)cc1,6.75 µM (active)
5,N#C/C(=C\c1ccc(-c2ccc(C(=O)O)cc2)o1)C(=O)Nc1ccc(F)cc1,7.57 µM (active)
6,O=C(COC(=O)c1cc(-c2cccnc2)nc2ccccc12)Nc1ccc(F)cc1F,inactive
7,CCCc1cc(=O)[nH]c(SCC(=O)Nc2ccc(C)cc2)n1,inactive
8,CN(C)C(C)(C)C#CC(O)(c1ccccc1)c1ccccc1,inactive
9,Cc1c(CCO)c(=O)n(-c2ccccc2)n1S(=O)(=O)c1c(Cl)cc(Cl)cc1Cl,inactive
10,O=C(O)c1ccc(-c2ccc(/C=c3/sc4nc5ccccc5n4c3=O)o2)cc1Cl,4.26 µM (active)
11,Cc1cccn2c(=O)c3cc(S(=O)(=O)c4ccc(F)cc4)c(=N)n(Cc4ccco4)c3nc12,inactive
12,COc1cccc(C(=O)C2CCCN(CC3=Cc4cc(OC)ccc4OC3)C2)c1 (centres undefined),13.5 µM (active)
13,Cc1cccc(NC(=O)COC(=O)c2cccc3c2C(=O)c2ccccc2C3=O)c1C,inactive
14,CCC(=O)NC(=S)Nc1ccc(NC(=O)COc2ccc([N+](=O)[O-])cc2)cc1,inactive
15,Nc1nc2c(c(=O)[nH]1)C(c1cccc3ccccc13)C1=C(N2)c2ccccc2C1=O (centres undefined),4.26 µM (active)
16,CN(C)c1ccc(/C=C2\C=Cc3ccccc32)cc1,8.49 µM (active)
17,O=C1c2cccc3cccc(c23)C(=O)N1CCCN1CCN(c2ccc(F)cc2)CC1,inactive
18,Cc1ccc(-n2[nH]c(C)c(C=Nc3ccc(S(=O)(=O)Nc4nccs4)cc3)c2=O)cc1C,7.57 µM (active)
19,O=S(=O)(Nc1cccc(-c2cn3cccnc3n2)c1)c1ccccc1,4.26 µM (active)
20,COc1ccccc1CNC(=O)CSc1ccc(-c2ccccn2)nn1,8.49 µM (active)
21,CCOCCCNC(=O)c1cc2sc(Cl)cc2n1CC,inactive
22,Cc1ccc(Nc2c(-c3ccccn3)nc3ccc(C)cn23)cc1,4.26 µM (active)
23,O=C(O)c1ccc2c(c1)C(=O)N(c1cccc(-c3nc4ccccc4s3)c1)C2=O,inactive
24,O=C(Nc1ccc2nc(-c3ccco3)c(-c3ccco3)nc2c1)N1CCCC1,16.9 µM (active)
25,Cc1ccc(OCC(=O)Nc2ccccc2N2CCCC2)c(C)c1,inactive

row,Structure (SMILES),Potency
1,Cn1c(=O)cc2c3c(c(N4CCCCC4)ccc31)C(=O)c1ccccc1-2,3.79 µM (active)
2,O=C(NN1C(=O)/C(=C\c2ccc(O)c([N+](=O)[O-])c2)SC1=S)c1ccccc1Cl,12 µM (active)
3,COc1ccc(N(CC(=O)Nc2cccc(C(C)=O)c2)S(=O)(=O)c2ccc(NC(C)=O)cc2)cc1,inactive
4,CCOC(=O)C1=C(N)Oc2c(oc(CO)cc2=O)C1c1ccc(Cl)cc1 (centres undefined),inactive
5,CCCC[C@@]1(C2CCCC2)Cc2cc(OCC(=O)O)c(Cl)c(Cl)c2C1=O,inactive
6,CCc1ccc2nc(N(CCN(C)C)C(=O)c3ccc4ncsc4c3)sc2c1,inactive
7,COc1ccc(-c2csc(Nc3ccc(S(N)(=O)=O)cc3)n2)cc1OC,15.1 µM (active)
8,O=C(/C=C/c1cccc([N+](=O)[O-])c1)Nc1cccc(NC(=O)c2cccs2)c1,inactive
9,COc1ccccc1C(CCNCc1ccc(N(C)C)cc1)c1ccc(OC(C)C)cc1 (centres undefined),6.01 µM (active)
10,CCN1C(=O)/C(=C2/C=Cc3ccccc3N2CC)SC1=S,4.26 µM (active)
11,CS(=O)(=O)c1ccc2nc(NC(=O)c3ccccc3Cl)sc2c1,inactive
12,C[C@@]12CCC=C[C@H]1[C@H](c1ccc3ccccc3c1/C=C/c1ccccc1)N(Cc1ccccc1)C2=O,inactive
13,O=c1c2ccccc2oc2nc3n(c(=O)c12)CCCS3,12 µM (active)
14,Cc1ccc(S(=O)(=O)N2c3ccccc3-c3c(ssc3=S)C2(C)C)cc1,15.1 µM (active)
15,CN(C)c1ccc(/C=C2\C=Cc3ccccc32)cc1[N+](=O)[O-],7.57 µM (active)
16,CC(=O)Nc1ccc(S(=O)(=O)Nc2cccc3cccnc23)cc1,4.26 µM (active)
17,CCC(=O)N1N=C(c2ccc(C)o2)CC1c1ccc(N(C)C)cc1 (centres undefined),inactive
18,O=C(Oc1cccnc1)c1ccc([N+](=O)[O-])cc1Cl,inactive
19,O=C(NCCCNC1CCCCC1)c1ccc(/C=N/O)nc1,13.5 µM (active)
20,O=C(Nc1nc(-c2ccccn2)cs1)C1CC(=O)N(c2ccc3c(c2)OCCO3)C1 (centres undefined),6.01 µM (active)
21,CC1CCCCC1Nc1nc2ccc(Cl)cc2n2cnnc12 (centres undefined),inactive
22,COc1ccccc1NC(=O)NCCN1CCN(C(=O)Nc2ccccc2OC)CC1,inactive
23,COc1ccc(-c2noc(N3CCC(C(=O)Nc4cc(OC)ccc4OC)CC3)n2)cc1,inactive
24,CCOc1ccc2[nH]c3nc(SCC(=O)NC4CCCC4)nnc3c2c1,inactive
25,CCN(CC)c1ccc(/C=C2\CCC(/C=C(\C#N)C(=O)Nc3ccccc3F)=C2N2CCOCC2)cc1,23.9 µM (active)

row,Structure (SMILES),Potency
1,Cc1ccc(O)c(C(=O)c2cnc3c(c2)c(-c2ccc(F)cc2)c(C#N)c(=O)n3C)c1,inactive
2,NC(=O)c1c(NC(=O)c2cnccn2)sc2c1CCCC2,0.301 µM (active)
3,CN(C)c1ccc(-c2ccnc3c2CC(C)(C(=O)Nc2ccc(Cl)c(C(F)(F)F)c2)O3)cc1 (centres undefined),inactive
4,COc1ccc(Nc2nc(N)nc(CSC(=S)N3CCCCC3)n2)cc1,inactive
5,Cc1c(CCC(=O)NCCCCCC(=O)O)c(=O)oc2cc3occ(-c4ccccc4)c3cc12,8.49 µM (active)
6,O=C(CN1C(=O)c2ccccc2C1=O)Nc1nc(-c2cccc([N+](=O)[O-])c2)cs1,inactive
7,O=C(c1ccc2c(=O)n3c(nc2c1)CCCCC3)N1CCN(c2cccc(Cl)c2)CC1,16.9 µM (active)
8,O=C(/C=C/c1ccco1)Nc1ccccc1N1CCCC1,inactive
9,CCSc1nc2ccccc2n1C(=O)c1ccc(S(=O)(=O)N2CCCCC2)cc1,inactive
10,CNc1c(Br)cc(C(O)C2=CCc3ccccc32)cc1Br (centres undefined),inactive
11,Oc1c(C(c2ccc(Cl)cc2)N2CCCC2)cc(Cl)c2cccnc12 (centres undefined),4.78 µM (active)
12,COc1ccc(NC(=O)CN(C)C(=O)c2cccc(-n3cccc3)c2)cc1,inactive
13,Cc1coc2c(C)c3oc(=O)c(CCC(=O)N4CCC(C(=O)NCCCC(=O)O)(c5ccccc5)CC4)c(C)c3cc12,15.1 µM (active)
14,CCN(CC)c1ccc(/C=N/N2CCN(Cc3ccccc3Cl)CC2)cc1,8.49 µM (active)
15,CC(C)OCCCNC(=O)c1ccccc1NC(=O)C1=CSCCO1,inactive
16,COc1ccc(C(=O)Nc2nnc(-c3ccccc3)o2)cc1OC,19 µM (active)
17,CC(=O)Nc1ccc(S(=O)(=O)O)c2cc(S(=O)(=O)O)c(N=Nc3ccc(N=Nc4ccc(S(=O)(=O)O)cc4)c4ccc(S(=O)(=O)O)cc34)c(O)c12,1.69 µM (active)
18,COC(=O)c1ccc(NC(=O)c2ccc3c(c2)C(=O)N(Cc2cccnc2)C3=O)cc1,inactive
19,O=C(O)CSCc1nc2cccnc2n1C1CCCCC1,inactive
20,CN(C)c1ccc(/C=C2\C=Cc3cc(N)ccc32)cc1,7.57 µM (active)
21,O=c1oc(-c2ccco2)nc2ccccc12,13.5 µM (active)
22,O=C(OCC(=O)c1ccc(Cl)cc1Cl)c1ccccn1,12 µM (active)
23,CN(C)c1ccc(Sc2ccc3nc(N)nc(N)c3c2)cc1,6.75 µM (active)
24,CCc1ccc(-c2csc(NC(=O)C3CC(=O)N(c4ccc5c(c4)OCCO5)C3)n2)cc1 (centres undefined),inactive
